Structures are written as SMILES. For some of these results: Results with a measured potency or affinity are listed apart.

This is an account of results in ChEMBL document CHEMBL3988442, “University of Dundee, Small-Polar-MMV Screening Library” (2021).

What all share (parameters): scale not given: direction of the effect not stated beside the values
For assay [1], the target named is Protein translocase subunit SecA (Escherichia coli (strain K12)) (UniProt P10408). Kind of assay: Assay to Identify E. coli SecA ATPase Inhibitors. As to conditions: 30 µM. It counts as functional.
Protein translocase subunit SecA (Escherichia coli (strain K12)), sequence (P10408 whole entry): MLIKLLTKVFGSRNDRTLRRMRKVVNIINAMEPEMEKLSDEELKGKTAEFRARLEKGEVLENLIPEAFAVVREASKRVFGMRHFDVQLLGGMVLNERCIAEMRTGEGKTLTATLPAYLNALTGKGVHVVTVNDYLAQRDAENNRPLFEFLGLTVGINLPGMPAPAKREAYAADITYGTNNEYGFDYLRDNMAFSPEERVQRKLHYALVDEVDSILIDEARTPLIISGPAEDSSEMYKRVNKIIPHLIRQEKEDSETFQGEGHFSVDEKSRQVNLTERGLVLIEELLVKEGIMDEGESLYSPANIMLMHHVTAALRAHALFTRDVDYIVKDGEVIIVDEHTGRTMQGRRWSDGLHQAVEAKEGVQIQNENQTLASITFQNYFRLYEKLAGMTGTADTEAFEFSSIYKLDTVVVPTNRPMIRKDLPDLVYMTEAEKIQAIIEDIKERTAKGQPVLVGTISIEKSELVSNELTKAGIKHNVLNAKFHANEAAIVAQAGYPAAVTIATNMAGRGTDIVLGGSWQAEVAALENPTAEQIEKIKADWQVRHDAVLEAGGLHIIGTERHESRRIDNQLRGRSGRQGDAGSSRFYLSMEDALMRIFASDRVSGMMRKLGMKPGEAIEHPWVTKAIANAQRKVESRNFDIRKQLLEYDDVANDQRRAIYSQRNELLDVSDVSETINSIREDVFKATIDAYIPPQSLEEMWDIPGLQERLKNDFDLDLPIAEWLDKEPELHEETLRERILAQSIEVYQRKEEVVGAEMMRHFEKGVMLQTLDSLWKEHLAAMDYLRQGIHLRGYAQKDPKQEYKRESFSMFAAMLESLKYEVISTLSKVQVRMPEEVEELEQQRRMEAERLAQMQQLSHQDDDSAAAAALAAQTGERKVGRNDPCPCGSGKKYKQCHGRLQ
Assay [2] deals with T1, Ubiquitin-activating enzyme e1, putative (Leishmania donovani (strain BPK282A1)) (UniProt E9BSI1).
T1 sequence (whole entry): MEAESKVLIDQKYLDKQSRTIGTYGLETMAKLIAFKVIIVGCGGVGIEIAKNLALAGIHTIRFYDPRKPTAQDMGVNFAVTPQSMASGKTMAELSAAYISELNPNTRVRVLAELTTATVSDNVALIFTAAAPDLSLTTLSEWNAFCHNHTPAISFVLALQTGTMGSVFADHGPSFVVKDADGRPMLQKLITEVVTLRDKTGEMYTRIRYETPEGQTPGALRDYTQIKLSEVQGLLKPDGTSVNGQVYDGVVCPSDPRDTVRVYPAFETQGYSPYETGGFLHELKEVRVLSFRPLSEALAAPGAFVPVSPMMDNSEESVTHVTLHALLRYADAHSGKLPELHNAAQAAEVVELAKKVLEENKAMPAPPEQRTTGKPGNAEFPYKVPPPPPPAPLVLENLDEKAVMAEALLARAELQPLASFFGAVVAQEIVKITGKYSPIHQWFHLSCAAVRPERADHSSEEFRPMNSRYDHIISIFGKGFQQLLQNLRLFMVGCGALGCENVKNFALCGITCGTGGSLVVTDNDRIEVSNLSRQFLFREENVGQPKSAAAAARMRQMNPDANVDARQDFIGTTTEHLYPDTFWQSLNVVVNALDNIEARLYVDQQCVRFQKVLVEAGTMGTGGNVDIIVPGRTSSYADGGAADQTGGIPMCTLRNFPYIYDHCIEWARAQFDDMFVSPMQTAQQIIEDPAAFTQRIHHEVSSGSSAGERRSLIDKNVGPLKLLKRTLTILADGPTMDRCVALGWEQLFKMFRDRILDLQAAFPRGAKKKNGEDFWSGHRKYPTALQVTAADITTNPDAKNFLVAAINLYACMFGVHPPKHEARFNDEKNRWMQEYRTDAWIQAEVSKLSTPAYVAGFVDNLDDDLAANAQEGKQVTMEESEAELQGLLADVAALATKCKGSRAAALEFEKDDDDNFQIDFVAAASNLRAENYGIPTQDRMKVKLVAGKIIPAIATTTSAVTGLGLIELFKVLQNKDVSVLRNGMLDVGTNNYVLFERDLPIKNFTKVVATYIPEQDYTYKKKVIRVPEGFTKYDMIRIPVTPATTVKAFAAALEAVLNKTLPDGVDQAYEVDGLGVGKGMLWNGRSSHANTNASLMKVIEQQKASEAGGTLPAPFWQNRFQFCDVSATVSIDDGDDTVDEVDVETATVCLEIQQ
The assay can be described thus: Leishmania donovani Ubiquitin Activating Enzyme (LdE1). It counts as functional. As to conditions: 30 µM.

The target of assay [3] is AMP-activated protein kinase, AMPK (Homo sapiens) (UniProt P54646+O43741+P54619+Q9UGJ0+Q9Y478+Q13131+Q9UGI9). The assay can be described thus: AMP-dependent Kinase enzyme assay. An in vitro enzyme assay that detects ADP turnover that is directly proportional to AMPK activity. This uses naive AMPK that is activated during the assay with MK-8722. Type of assay: functional. As to conditions: 30 µM.

For assay [4], the target named is Sialic acid-binding Ig-like lectin 9 (Homo sapiens) (UniProt Q9Y336). The assay can be described thus: Hs-Siglec9 ALPHAscreen SOP 20170721. To be noted: 10 µM.
Sialic acid-binding Ig-like lectin 9 (Homo sapiens), sequence (Q9Y336 whole entry): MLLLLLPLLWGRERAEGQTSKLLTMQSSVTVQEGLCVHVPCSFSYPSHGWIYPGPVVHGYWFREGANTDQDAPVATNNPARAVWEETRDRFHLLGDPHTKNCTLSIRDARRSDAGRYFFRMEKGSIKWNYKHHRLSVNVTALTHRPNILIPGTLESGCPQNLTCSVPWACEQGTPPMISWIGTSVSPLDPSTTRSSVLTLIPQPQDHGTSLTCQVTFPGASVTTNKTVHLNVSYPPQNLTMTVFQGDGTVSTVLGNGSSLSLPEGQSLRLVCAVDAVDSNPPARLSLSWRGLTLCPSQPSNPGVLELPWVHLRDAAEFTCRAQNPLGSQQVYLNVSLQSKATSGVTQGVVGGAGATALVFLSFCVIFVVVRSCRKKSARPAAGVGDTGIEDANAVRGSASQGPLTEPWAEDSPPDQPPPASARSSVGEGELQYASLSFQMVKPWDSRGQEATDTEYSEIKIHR
The test system of assay [5] is Trypanosoma cruzi. Kind of assay: Trypanosoma cruzi phosphomannomutase and mannose-1-phosphate guanylyltransferase assay. It counts as functional. As to conditions: 10 µM.
Assay [6] deals with T2, Arginase-2, mitochondrial (Homo sapiens) (UniProt P78540).
T2 sequence (whole entry): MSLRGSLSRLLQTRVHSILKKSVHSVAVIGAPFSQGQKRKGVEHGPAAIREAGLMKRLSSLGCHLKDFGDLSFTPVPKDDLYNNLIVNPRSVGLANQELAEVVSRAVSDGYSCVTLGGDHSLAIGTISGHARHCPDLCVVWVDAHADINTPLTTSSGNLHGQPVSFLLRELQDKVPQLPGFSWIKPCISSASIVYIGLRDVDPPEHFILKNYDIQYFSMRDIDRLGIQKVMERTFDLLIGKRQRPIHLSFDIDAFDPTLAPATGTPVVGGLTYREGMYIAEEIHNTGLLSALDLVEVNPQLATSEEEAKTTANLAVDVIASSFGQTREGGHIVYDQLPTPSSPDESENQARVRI
The assay can be described thus: in vitro enzyme assay to detect the production of urea directly proportional to the activity of Arginase II. Further: in the data most compounds retested in dose-response had high values. Type of assay: functional. As to conditions: 33.3 µM.

Assay [7] deals with T3, Proteasome subunit beta (Trypanosoma cruzi) (UniProt O96673).
T3 sequence (whole entry): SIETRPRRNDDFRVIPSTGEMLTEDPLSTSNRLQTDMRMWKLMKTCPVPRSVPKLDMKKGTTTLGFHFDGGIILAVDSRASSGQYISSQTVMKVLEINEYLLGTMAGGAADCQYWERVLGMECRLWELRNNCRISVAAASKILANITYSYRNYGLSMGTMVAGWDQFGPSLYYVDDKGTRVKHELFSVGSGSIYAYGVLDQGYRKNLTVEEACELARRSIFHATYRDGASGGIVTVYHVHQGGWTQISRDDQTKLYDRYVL
The assay can be described thus: Trypanosoma cruzi proteasome chymotrypsin-like activity (TcProtChymo) assay. Further: in the data most compounds retested in dose-response had high values. Type of assay: functional. As to conditions: 9.37 µM.

For assay [8], the species on record is Homo sapiens. The assay can be described thus: To identify inhibition of the IFN signalling (Jak-Stat) pathway via expression of an eGFP reporter gene under the control of an IFN-stimulated response element (ISRE) containing MxA promoter. Type of assay: functional. To be noted: 30 µM. Background: A reporter such as luciferase makes a cellular process visible.

Assay [9] concerns the target T4, Tyrosyl-tRNA synthetase, putative (Trypanosoma cruzi (strain CL Brener)) (UniProt Q4DSP6).
T4 sequence (whole entry): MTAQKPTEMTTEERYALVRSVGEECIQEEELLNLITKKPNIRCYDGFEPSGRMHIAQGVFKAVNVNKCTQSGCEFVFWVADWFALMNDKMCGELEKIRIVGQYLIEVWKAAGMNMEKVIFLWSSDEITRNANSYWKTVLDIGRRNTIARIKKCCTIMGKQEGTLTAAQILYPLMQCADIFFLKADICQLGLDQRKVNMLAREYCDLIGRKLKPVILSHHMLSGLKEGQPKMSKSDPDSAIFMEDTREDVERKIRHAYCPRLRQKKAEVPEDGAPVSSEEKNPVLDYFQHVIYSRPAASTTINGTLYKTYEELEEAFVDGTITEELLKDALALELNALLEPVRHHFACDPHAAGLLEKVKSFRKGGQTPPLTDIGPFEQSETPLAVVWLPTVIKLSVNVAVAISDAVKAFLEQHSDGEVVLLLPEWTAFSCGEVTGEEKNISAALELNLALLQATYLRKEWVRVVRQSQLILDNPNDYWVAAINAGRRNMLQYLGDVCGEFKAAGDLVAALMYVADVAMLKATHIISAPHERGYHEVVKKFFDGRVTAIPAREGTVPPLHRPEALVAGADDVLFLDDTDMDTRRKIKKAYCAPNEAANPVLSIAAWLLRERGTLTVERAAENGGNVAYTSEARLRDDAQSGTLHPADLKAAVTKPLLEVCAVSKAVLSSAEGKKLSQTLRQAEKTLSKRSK
Kind of assay: Trypanosoma cruzi tyrosyl tRNA synthetase (TcYRS) _High Tyrosine SOP. Further: in the data most compounds retested in dose-response had high values. Type of assay: functional. To be noted: 30 µM.

The target of assay [10] is T4, Tyrosyl-tRNA synthetase, putative (Trypanosoma cruzi (strain CL Brener)). Kind of assay: Trypanosoma cruzi tyrosyl tRNA synthetase (TcYRS) SOP. As to conditions: 30 µM. It counts as functional.
Assay [11] addresses Chromo domain-containing protein 1 (Saccharomyces cerevisiae (strain ATCC 204508 / S288c) (Baker's yeast)) (UniProt P32657). Kind of assay: ScCHD-1 Enzyme Inhibition Assay. Further: in the data most compounds retested in dose-response had high values. As to conditions: 30 µM. It counts as functional.

Chromo domain-containing protein 1 (Saccharomyces cerevisiae (strain ATCC 204508 / S288c) (Baker's yeast)), sequence (P32657 whole entry, the tested form may be a part): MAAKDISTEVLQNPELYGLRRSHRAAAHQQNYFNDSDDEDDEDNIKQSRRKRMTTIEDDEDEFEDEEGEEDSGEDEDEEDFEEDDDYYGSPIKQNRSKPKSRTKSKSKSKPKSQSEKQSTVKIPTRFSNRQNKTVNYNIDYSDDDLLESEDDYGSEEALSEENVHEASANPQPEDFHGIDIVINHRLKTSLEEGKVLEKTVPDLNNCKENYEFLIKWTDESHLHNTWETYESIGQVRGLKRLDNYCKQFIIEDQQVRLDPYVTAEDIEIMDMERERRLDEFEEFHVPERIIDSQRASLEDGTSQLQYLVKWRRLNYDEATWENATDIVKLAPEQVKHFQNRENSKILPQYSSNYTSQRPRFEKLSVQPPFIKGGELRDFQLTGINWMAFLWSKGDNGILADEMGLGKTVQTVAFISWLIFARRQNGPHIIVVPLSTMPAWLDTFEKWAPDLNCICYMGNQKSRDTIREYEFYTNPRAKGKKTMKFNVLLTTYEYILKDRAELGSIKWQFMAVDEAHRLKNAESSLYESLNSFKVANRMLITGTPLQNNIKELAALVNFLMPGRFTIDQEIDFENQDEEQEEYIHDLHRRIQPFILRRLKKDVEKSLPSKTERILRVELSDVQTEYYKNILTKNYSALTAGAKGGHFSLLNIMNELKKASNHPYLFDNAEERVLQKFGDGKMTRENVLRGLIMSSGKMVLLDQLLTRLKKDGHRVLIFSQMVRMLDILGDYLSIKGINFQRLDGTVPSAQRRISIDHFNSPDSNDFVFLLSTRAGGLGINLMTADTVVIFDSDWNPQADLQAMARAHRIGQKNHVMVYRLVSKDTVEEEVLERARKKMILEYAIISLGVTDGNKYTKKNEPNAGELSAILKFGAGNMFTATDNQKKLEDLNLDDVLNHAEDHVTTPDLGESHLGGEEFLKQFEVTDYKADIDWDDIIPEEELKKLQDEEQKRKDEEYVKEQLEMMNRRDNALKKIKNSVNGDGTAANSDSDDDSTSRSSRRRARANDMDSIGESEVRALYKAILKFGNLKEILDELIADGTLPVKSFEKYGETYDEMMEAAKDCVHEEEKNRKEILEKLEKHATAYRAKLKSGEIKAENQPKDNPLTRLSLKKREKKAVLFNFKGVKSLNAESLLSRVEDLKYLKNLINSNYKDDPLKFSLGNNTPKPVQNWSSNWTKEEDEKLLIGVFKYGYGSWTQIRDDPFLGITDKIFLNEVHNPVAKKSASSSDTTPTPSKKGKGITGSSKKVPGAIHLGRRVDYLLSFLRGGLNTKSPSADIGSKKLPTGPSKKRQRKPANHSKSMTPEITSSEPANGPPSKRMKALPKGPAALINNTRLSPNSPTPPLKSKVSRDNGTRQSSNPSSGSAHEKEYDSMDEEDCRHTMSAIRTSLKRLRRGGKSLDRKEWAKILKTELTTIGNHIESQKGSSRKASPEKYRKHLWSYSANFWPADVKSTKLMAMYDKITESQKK

`Cc1cnn(CC2CCCCN2C(=O)c2ccnc(N(C)C)c2)c1` (stereo not drawn): the Percent Effect in assay [1] is -4.87%; in [2] it was 10.4%; in [3], 2.75%; in [4], 9.97%; in assay [5], -0.49%; in [6], 4.42%. Moreover, the Percent Effect is 13.8% in [7]; 5.85% in [8]; 2.86% in [9]; 9.41% in assay [10]; -16.5% in [11].

For `FC(F)(F)c1cccc(C2(CNCc3ccncc3)CCOCC2)c1`, the Percent Effect in [1] is -0.743%; in assay [2], 10.8%; in assay [3] it was -6.5%; in assay [4], -1.68%; in assay [5] it was -2.34%; in assay [6], -1.67%. The Percent Effect in assay [7] turned out to be 13.9%; in assay [8], 23.6%; in assay [9], 7.92%; in [10], 11%; in assay [11] it was 16.9%.

On to `CCOCCCNC(=O)c1cn(CC)nc1C`, for which the Percent Effect in assay [1] was -3.21%; in assay [2], 20%; in [3], -2.97%; in assay [4], -1.34%; in assay [5], 0.982%; in [6], 1.58%. Moreover, the Percent Effect in assay [7] was 15.3%; in assay [8], 16.9%; in assay [9], 6.35%; in assay [10], 17.9%; in assay [11], -9.37%.

Regarding `CS(=O)(=O)N1CCC(C(=O)NC(Cc2ccsc2)c2nccs2)CC1` (stereo not drawn), the Percent Effect in assay [1] is -5.37%; in assay [2], 9.46%; in [3], 6.1%; in [4], -1.37%; in assay [5], -3.36%; in assay [6], -1.16%. Besides, the Percent Effect in assay [7] turned out to be 2.65%; in assay [8] it was 12.9%; in assay [9], 0%; in assay [10] it was 11.7%; in [11] it was 2.8%.

As to `O=C(c1ccncc1)N1CCC(O)(Cn2ccc3ccncc32)CC1`, the Percent Effect in assay [1] is -2.15%; in assay [2] it was 6.76%; in assay [3], 7.19%; in assay [4], -2.13%; in [5], -3.75%; in assay [6], 0.232%. Moreover, the Percent Effect in [7] was 17.9%; in [8], -0.964%; in assay [9], 4.3%; in assay [10], 9.09%; in assay [11] it was -10.5%.

On to `CNc1nc2c(s1)C(c1c(Cl)cccc1Cl)CC(=O)N2` (stereo not drawn), for which the Percent Effect in assay [1] was 2.52%; in assay [2], 5.26%; in assay [3] it was -467%; in [4], 4.3%; in assay [5] it was 0.682%; in assay [6] it was 0%. Besides, the Percent Effect was 17% in assay [7]; 4.23% in assay [8]; -10.6% in assay [9]; -10.4% in [10]; -2.54% in assay [11].

As for `CN(C)CCN1CCOCC2(C1)CN(Cc1ccsc1)CCO2` (stereo not drawn), the Percent Effect is -4.22% in [1]; 5.33% in [2]; 14.3% in assay [3]; 0.643% in [4]; -2.56% in assay [5]; 4.89% in assay [6]. For the same compound, the Percent Effect was 4.67% in [7]; -0.367% in assay [8]; 4.25% in assay [9]; 8.97% in assay [10]; -3.51% in [11].

With `O=C(Cn1nc2c(cc1=O)CSCC2)NC(Cc1ccccc1)C(=O)O` (stereo not drawn), the Percent Effect in assay [1] is -6.43%; in assay [2], 20%; in [3], -8.36%; in [4], 1.5%; in [5] it was 7.47%; in [6], 89.3%. For the same compound, the Percent Effect was 15% in [7]; 7.8% in assay [8]; -2.12% in assay [9]; 15.4% in assay [10]; -19% in assay [11].
